Screening results deposited in PubChem by National Center for Advancing Translational Sciences (NCATS).
In the library only some 6.7% were active in any assay of this set; here they are far more common.
SW480 rerep = A quantitative high throughput screen for small molecules that induce DNA re-replication in SW480 colon adenocarcinoma cells | Potency, µM (highest dose often 46.1 µM), without a hit: at the highest dose re-replication activation, usual class: activators | 340,000 tested, 1.8% active | SW480 DNA re-replication, Hoechst DNA content imaging, 48 h | AID 624297, 2012; note: % of control where 0% means no effect; nearly all actives have a fitted effect of over 55% in size
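SW480 cells exposed to compounds for 48 hr at 37 C, 5% CO2, then Hoechst-stained 40 min. Nuclear DNA content imaged by fluorescence scanning (405 nm excitation, 500-530 nm emission); re-replication scored as increased high-intensity nuclei.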
PINK1 modulator = A Quantitative High throughput Screen to Identify Chemical Modulators of PINK1 Expression | 410,000 tested, 0.2% active | AID 624263, 2012 | Potency, µM (highest dose often 76.6 µM), for inactives: top-dose activation (PINK1 increase), actives largely listed as activators | PINK1 immunofluorescence, high-content cytometry, 24 h; active = well fitted activation curve with a large enough effect; inconclusive = small, poorly fitted or top-dose-only effect; cell line not stated here; note: % of control where 0% means no effect; nearly all actives have a fitted effect of over 65% in size
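PINK1 protein level read as immunofluorescence by microplate cytometer in a fixed, stained stable cell line after 24 h exposure to five compound concentrations, with CCCP as control.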
KB-3-1 cytotox = qHTS assay for MDR1-selective chemotherapeutics: Primary screen using the parental adenocarcinoma cell KB-3-1. KB-3-1 viability, CellTiter-Glo ATP luminescence, 72 h. 400,000 tested, 1.4% active. AID 1347075, 2019. Potency, µM (doses to about 46.1 µM), usual class: cytotoxic; note: % is set by controls: 0 for no effect and ±100 for the full control effect; nearly all actives have a fitted effect of over 60% in size
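Cytotoxicity measured as CellTiter-Glo luminescence after 72 h at 37 C. Compound titrations were pinned onto drug-naive KB-3-1 parental adenocarcinoma cells grown in DMEM with 10% FBS, and normalized data fitted to concentration-response curves.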
KB-V1 MDR tox = qHTS assay for MDR1-selective chemotherapeutics: Primary screen using the drug-selected MDR subline cells KB-V1; Potency, µM (top dose mostly 46.1 µM), most hits filed as cytotoxic; 400,000 tested, 3.4% active; KB-V1 MDR cells viability, CellTiter-Glo, 72 h; note: % is set by controls: 0 for no effect and ±100 for the full control effect; nearly all actives have a fitted effect of over 60% in size
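Luminescent ATP read-out (CellTiter-Glo, 10 min) measures survival of drug-selected KB-V1 MDR cells after 72 h, 37 degrees C compound exposure. Medium: phenol-red-free DMEM, 10% FBS. Values from fitted concentration-response curves.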
MCF10A rerep = A quantitative high throughput screen for small molecules that induce DNA re-replication in MCF 10a normal breast cells | MCF 10A DNA re-replication, Hoechst nuclear intensity, 48 h | Potency, µM (highest dose often 46.1 µM), for the others: top-dose activity, positive = re-replication, actives largely listed as activators | 350,000 tested, 2.9% active; note: % of control where 0% means no effect; nearly all actives have a fitted effect of over 50% in size
* hit, by the source's call; i = inactive; ? = inconclusive; . = no result given; ! = not confirmed by another sample; [ ] = remark or other dose. Unless noted, calls come from the whole dose curve; as a rule, active = well fitted curve in the direction sought with a large enough effect; inconclusive = small, poorly fitted or top-dose-only effect, or another doubt; inactive = no such curve, though single readings can be large; an effect the other way counts as inactive or inconclusive. Potency is the fitted concentration of half-maximal effect.

SMILES	SW480 rerep	PINK1 modulator	KB-3-1 cytotox	KB-V1 MDR tox	MCF10A rerep
COc1cccc(CN2C(=O)c3ccccc3Sc3ccc(C(=O)N(C)Cc4ccccc4)cc32)c1	.	2.5%	i	i	.
COc1ccccc1/C=C1\S/C(=N/NC(=O)c2cccc(Br)c2)NC1=O	15.9%	-0.1%	8.2µM*	?	10.3µM*
CC(C)c1ccc(-c2noc(SCC(=O)N3CCCCC3C)n2)cc1 (centres undefined)	.	6.6%	i	i	.
COc1cccc(NC(=O)Nc2nc(-c3ccc(OC)c(OC)c3)cs2)c1	7.1%	-1.5%	18.4µM*	?	20.6µM*
COC(=O)c1c(NC(=O)c2ccc([N+](=O)[O-])o2)sc2c1CCN(C(C)C)C2	2.31µM*	5.6%	6.51µM*	14.6µM*	2.91µM*
N#Cc1c(N)nc(SCc2ccccn2)c(C#N)c1-c1cccs1	-1.9%	-2.6%[38.3 µM]	?	2.91µM*	1.2%
CCN(CC)C(=O)c1cccc(-c2csc(C(C)(O)c3cccc(OC)c3)n2)c1 (centres undefined)	.	-0.3%	i	i	.
CSc1cccc(NC(=O)COC(=O)C2(c3ccccc3)CC2)c1	?	4.8%	i	18.4µM*	0.1%
O=C(NNC(=O)c1ccc(Cl)nc1)c1ccncc1	-6.5%	-1.0%	i	i	0.1%
Cc1cc(NC(=O)c2c(-c3ccccc3Cl)noc2C)no1	-4.9%	-1.3%	i	13µM*	3.8%
Cc1ccc(S(=O)(=O)NC(C)(C)CN2CCc3ccccc3C2)cc1	6.51µM*	0.1%	i	?	19.8%
CCOC(=O)c1ccccc1NC(=O)c1sc2ncn(CC)c(=O)c2c1C	.	1.8%	i	i	.
Cn1c(C(=O)N(Cc2ccccc2)Cc2cccs2)cc2sccc21	14.2%	2.6%[38.3 µM]	i	14.6µM*	16.4µM*
CC1CN(CC(=O)NCc2ccc(F)cc2)CC(C)O1 (centres undefined)	-4.2%	-1.6%	i	i	-2.6%
CCc1nc2c(OCc3ccc(Cl)cc3Cl)cccn2c1N(C=O)Cc1ccc(OC)cc1	.	14.2%	?	18.4µM*	.
O=C(Nc1cccc(-c2nc3ncccc3o2)c1)c1sc2ccccc2c1Cl	?	?	i	?	?
COc1ccccc1-c1nc(C#N)c(N2CCc3ccccc3C2)o1	16.9%	-6.6%[38.3 µM]	?	?	16.4µM*
Nc1nonc1-c1nc2ccccc2n1CC(=O)N/N=C\c1ccc(-c2ccc(Cl)cc2)o1	?	7.3%	?	?	8.91µM*
CC(=O)OCn1ncc(N2CCOCC2)c(Br)c1=O	1.9%	1.5%	i	i	-0.3%
CCCCCCCCSC1=CC(=O)C(OC)=C(OC)C1=O	.	11.4%	i	?	.
CCOc1ccc(CN2C(=O)c3ccccc3Sc3ccc(C(=O)NCCCN4CCOCC4)cc32)cc1	?	-1.2%	18.4µM*!	?	20.6µM*
Cc1[nH]c2ccccc2c1CCNC(=O)c1ccc2c(c1[N+](=O)[O-])C(=O)c1ccccc1C2=O	?	-1.7%	i	16.4µM*	?
COc1cccc(CNC(=O)c2c(OC)cc(=O)n3c2CCN(C(=O)c2ccc(C)nc2)CC3)c1	.	-0.2%	.	.	.
COC(=O)c1ccc(COc2ccccc2/C=N/O)o1	1.84µM*	-0.2%	i	i	-23.9%
COc1ccc(Cl)cc1C(=O)Nc1ccccc1N1CCCCC1	4.7%	0.7%	i	i	9.0%
SMILES	SW480 rerep	PINK1 modulator	KB-3-1 cytotox	KB-V1 MDR tox	MCF10A rerep
O=C(COc1cccc(Cl)c1)Nc1ccccc1N1CCCCC1	6.4%	?	i	?	18.4µM*
CCOC(=O)c1cccc(NC(=O)C2CCN(S(=O)(=O)c3ccc4c(c3)oc(=O)n4C)CC2)c1	.	0.5%	i	i	.
C=CCn1c(SCc2csc(-c3ccc(Cl)cc3)n2)nnc1-c1ccccc1OC	.	1.5%	?	20.6µM*	?
CN1CCc2nc3sc(C(=O)NCc4ccccc4)c(N)c3cc2C1	-0.9%	2.2%	i	i	18.4µM*
CC1(C(=O)O)CCC(C(=O)Nc2cccc(F)c2)C1(C)C (centres undefined)	-6.2%	2.8%	i	i	6.2%
O=C1N[C@@H](c2ccccc2)COC(=O)[C@@H](Cc2ccc(F)cc2)C/C=C\C[C@H]1CC(=O)N(CCO)Cc1ccccc1	?	0.6%	20.6µM*	?	?
COC(=O)c1ccc(NC(=O)c2ccc(CN3CCOCC3)cc2)cc1	-9.2%	1.8%[38.3 µM]	i	2.59µM*	?
c1ccc(CCc2nn3c(Cn4nnc5ccccc54)nnc3s2)cc1	-8.2%	-0.8%	i	i	-0.5%
CC(C)CC(=O)NC(=S)Nc1ccc(S(=O)(=O)NC(C)(C)C)cc1	2.5%	-0.6%	i	14.6µM*	5.1%
CCCCn1nnnc1C1(C)CCC(=O)N1CCc1ccc(OC)c(OC)c1 (centres undefined)	.	0.6%	i	i	.
Cc1ccccc1NC(=O)Cn1cnc2c(oc3ccccc32)c1=O	1.7%	1.4%	i	18.4µM*	3.0%
O=C(Nc1ccc2ccccc2c1)Nc1nnc(-c2ccc(Cl)cc2)s1	.	.	i	i	.
CC(C)CCCCCCCCCCCCC(=O)NCC(=O)NC1C(C)OC(Nc2ncnc3nc[nH]c23)C(O)C1O (centres undefined)	29.7%	-1.5%	0.0103µM*	?	22.5%
O=C(CCCN1C(=O)/C(=C\c2cccc(Br)c2)SC1=S)Nc1cccnc1	25.8%	0.7%	i	i	8.2µM*
CC1(C(=O)NS(=O)(=O)c2ccc(F)cc2F)CCN1C(=O)c1ccccc1 (centres undefined)	.	2.4%	i	i	.
CCOC(=O)c1c(C)[nH]c(C)c1S(=O)(=O)N1CCCC(C(=O)N2CCN(c3cccc(Cl)c3)CC2)C1 (centres undefined)	.	0.0%	?	i	.
c1ccc(-n2cnnc2SCc2nc3ccccc3s2)cc1	14.9%	0.7%	i	20.6µM*	?
CCOc1ccc(-c2nonc2NC(=O)c2oc3ccc(Cl)cc3c2C)cc1	.	2.8%	.	.	.
COC(=O)c1ccc(C(NC(=O)OCc2ccccc2)/C(F)=C/[C@@H](C)C(=O)NCc2ccc(OC)c(OC)c2)cc1 (some centres undefined)	16.4µM*	-1.9%	?	i	?
O=C(Cn1cnc2c(NCc3ccccc3)ncnc21)NCCCN1CCCC1=O	-45.9%	1.0%	i	?	23.5%
CCOC(=O)c1cccc(NC(=O)/C=C/c2ccc3c(c2)OCO3)c1	3.1%	12.3%	10.3µM*	?	9.2µM*
O=C(CN1CCC(n2nnc3cc(F)ccc32)CC1)NC1CC1	-4.0%	-3.8%	i	?	1.2%
